Counter-ions that a name gives are not always drawn. ± gives the standard deviation of the averaged measurements.
Experiments:
Assay in all cases: growth (OD600 after 10 h); higher = more growth (less inhibition)
[1] = tested on: E. coli TESEC Alr+ wild-type control; settings: compound 0.1 mM; raw OD600 reference: median of DMSO wells 0.241, cell-free background 0.041
Description: (§1)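 TESEC Mtb Alr E. coli, or the Alr+ wild-type control, in 384-well plates with Prestwick library compounds at 0.1 mM and 1% DMSO, across arabinose induction levels of 1E3 to 1E7 nM. Growth is read as OD600 after 10 h at 37 °C in triplicate biological replicates.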

E. coli TESEC Mtb Alr [2] = settings: compound 0.1 mM
Description: as §1

E. coli TESEC Mtb Asd = settings: compound 0.1 mM
Description: (§2)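 TESEC E. coli strains in which the native enzyme is deleted and replaced by arabinose-inducible Mtb Asd, DapB, CysH or TrpD, each grown in its selective medium. Strains were screened against the Prestwick library at 0.1 mM and 1% DMSO in 384-well format at low and high arabinose induction. Growth is read as OD600 after 10 h in triplicate.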

E. coli TESEC Mtb DapB = settings: compound 0.1 mM
Description: as §2

[3] = tested on: E. coli TESEC Alr+ wild-type control; settings: compound 0.1 mM; raw OD600 reference: median of DMSO wells 0.49, cell-free background 0.052
Description: (§3)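 TESEC Mtb Alr E. coli (ΔaraC ΔtolC ΔentC Δalr ΔdadX, arabinose-inducible Mtb Alr) or the Alr+ wild-type control strain, grown in defined M9-fructose medium without D-alanine in 96-well plates with Prestwick library compounds at 0.1 mM and 1% DMSO. Low Alr induction is 0.1 µM arabinose and high induction is 10 mM arabinose.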

E. coli TESEC Mtb Alr [4] = settings: compound 0.1 mM; remark: listed apart in the source
Description: as §3

[5] = arabinose 1000 nM, raw OD600 reference: median of DMSO wells 0.294, cell-free background 0.041
[6] = arabinose 10000 nM, raw OD600 reference: median of DMSO wells 0.264, cell-free background 0.041
[7] = arabinose 100000 nM, raw OD600 reference: median of DMSO wells 0.201, cell-free background 0.041
[8] = arabinose 1000000 nM, raw OD600 reference: median of DMSO wells 0.193, cell-free background 0.041
[9] = arabinose 10000000 nM, raw OD600 reference: median of DMSO wells 0.146, cell-free background 0.041
[10] = arabinose induction (level): High, raw OD600 reference: median of DMSO wells 0.331, cell-free background 0.041
[11] = arabinose induction (level): Low, raw OD600 reference: median of DMSO wells 0.417, cell-free background 0.041
[12] = arabinose induction (level): High, raw OD600 reference: median of DMSO wells […], cell-free background 0.041
[13] = arabinose induction (level): Low, raw OD600 reference: median of DMSO wells 0.227, cell-free background 0.041
[14] = arabinose 100 nM, raw OD600 reference: median of DMSO wells 0.413, cell-free background 0.052
[15] = arabinose 10000000 nM, raw OD600 reference: median of DMSO wells […], cell-free background 0.052

Row | Structure (SMILES) | growth [1] | growth (E. coli TESEC Mtb Alr [2]; [5]) | growth (E. coli TESEC Mtb Alr [2]; [6]) | growth (E. coli TESEC Mtb Alr [2]; [7]) | growth (E. coli TESEC Mtb Alr [2]; [8]) | growth (E. coli TESEC Mtb Alr [2]; [9]) | growth (E. coli TESEC Mtb Asd; [10]) | growth (E. coli TESEC Mtb Asd; [11]) | growth (E. coli TESEC Mtb DapB; [12]) | growth (E. coli TESEC Mtb DapB; [13]) | growth [3] | growth (E. coli TESEC Mtb Alr [4]; [14]) | growth (E. coli TESEC Mtb Alr [4]; [15])
1 | CC(=O)O[C@H]1C(=O)[C@@]2(C)[C@H]([C@H](OC(=O)c3ccccc3)[C@]3(O)C[C@H](OC(=O)[C@H](O)[C@@H](NC(=O)c4ccccc4)c4ccccc4)C(C)=C1C3(C)C)[C@]1(OC(C)=O)CO[C@@H]1C[C@@H]2O [Paclitaxel] | 0.23 ± 0.013 | 0.285 ± 0.019 | 0.255 ± 0.024 | 0.222 ± 0.019 | 0.2 ± 0.015 | 0.179 ± 0.018 | 0.34 ± 0.051 | 0.385 ± 0.079 | 0.209 ± 0.006 | 0.279 ± 0.059 | 0.554 ± 0.03 | 0.429 ± 0.014 | 0.336 ± 0.033
2 | CC(CN1c2ccccc2Sc2ccccc21)N(C)C (stereo not drawn) [Promethazine hydrochloride] | 0.197 ± 0.0039 | 0.215 ± 0.013 | 0.2742 ± 0.0025 | 0.197 ± 0.018 | 0.13 ± 0.0016 | 0.157 ± 0.004 | 0.139 ± 0.0045 | 0.254 ± 0.021 | 0.221 ± 0.016 | 0.245 ± 0.012 | 0.456 ± 0.026 | 0.409 ± 0.014 | 0.334 ± 0.0051
3 | CC(=O)OCC(=O)[C@@]12OC3(CCCC3)O[C@@H]1C[C@H]1[C@@H]3CCC4=CC(=O)C=C[C@]4(C)[C@@]3(F)[C@@H](O)C[C@@]12C [Amcinonide] | 0.185 ± 0.011 | 0.287 ± 0.066 | 0.272 ± 0.011 | 0.241 ± 0.059 | 0.242 ± 0.07 | 0.172 ± 0.011 | 0.451 ± 0.11 | 0.402 ± 0.067 | 0.222 ± 0.043 | 0.265 ± 0.025 | 0.462 ± 0.024 | 0.4092 ± 0.0021 | 0.304 ± 0.0053
4 | Nc1nc(F)nc2c1ncn2[C@@H]1O[C@H](CO)[C@@H](O)[C@@H]1O [Fludarabine] | 0.207 ± 0.0038 | 0.216 ± 0.0082 | 0.241 ± 0.0025 | 0.168 ± 0.011 | 0.185 ± 0.0037 | 0.133 ± 0.0056 | 0.272 ± 0.031 | 0.222 ± 0.035 | 0.168 ± 0.014 | 0.194 ± 0.028 | 0.626 ± 0.044 | 0.411 ± 0.0067 | 0.31 ± 0.004
5 | O=C1O[C@H]([C@@H](O)CO)C(O)=C1O [Ascorbic acid] | 0.255 ± 0.0052 | 0.303 ± 0.0086 | 0.249 ± 0.007 | 0.22 ± 0.043 | 0.186 ± 0.0041 | 0.157 ± 0.0037 | 0.374 ± 0.076 | 0.445 ± 0.06 | 0.187 ± 0.0051 | 0.209 ± 0.0043 | 0.483 ± 0.056 | 0.387 ± 0.024 | 0.35 ± 0.028
6 | CN(C)CCC(c1ccc(Cl)cc1)c1ccccn1 (stereo not drawn) [Chlorpheniramine maleate] | 0.22 ± 0.0024 | 0.264 ± 0.022 | 0.259 ± 0.0028 | 0.18 ± 0.018 | 0.162 ± 0.0019 | 0.135 ± 0.0055 | 0.291 ± 0.091 | 0.399 ± 0.061 | 0.187 ± 0.012 | 0.23 ± 0.0095 | 0.466 ± 0.037 | 0.4277 ± 0.0018 | 0.325 ± 0.01
7 | COc1cc(N)c(Cl)cc1C(=O)NC1CCN(CCCOc2ccc(F)cc2)CC1OC (stereo not drawn) [Cisapride] | 0.2147 ± 0.0012 | 0.2892 ± 0.0012 | 0.2613 ± 0.0016 | 0.201 ± 0.03 | 0.155 ± 0.0047 | 0.148 ± 0.0037 | 0.222 ± 0.017 | 0.357 ± 0.041 | 0.171 ± 0.003 | 0.186 ± 0.0052 | 0.552 ± 0.1 | 0.41 ± 0.011 | 0.458 ± 0.038
8 | O=C1c2c(O)cccc2Cc2cccc(O)c21 [Anthralin] | 0.161 ± 0.0039 | 0.159 ± 0.018 | 0.169 ± 0.017 | 0.205 ± 0.0082 | 0.151 ± 0.0087 | 0.182 ± 0.0047 | 0.22 ± 0.013 | 0.306 ± 0.13 | 0.246 ± 0.017 | 0.229 ± 0.051 | 0.339 ± 0.015 | 0.29 ± 0.034 | 0.239 ± 0.03
9 | c1ccc2c(CC3=NCCN3)cccc2c1 [Naphazoline hydrochloride] | 0.231 ± 0.0088 | 0.26 ± 0.032 | 0.268 ± 0.0057 | 0.191 ± 0.019 | 0.189 ± 0.0029 | 0.147 ± 0.0052 | 0.238 ± 0.042 | 0.333 ± 0.048 | 0.184 ± 0.011 | 0.21 ± 0.016 | 0.549 ± 0.075 | 0.41 ± 0.0069 | 0.323 ± 0.018
10 | Nc1ncnc2c1ncn2C1OC(COP(=O)(O)O)C(O)C1O (stereo not drawn) [Adenosine 5'-monophosphate monohydrate] | 0.26 ± 0.015 | 0.32 ± 0.013 | 0.2658 ± 0.0011 | 0.237 ± 0.021 | 0.175 ± 0.0094 | 0.15 ± 0.0046 | 0.276 ± 0.078 | 0.336 ± 0.058 | 0.214 ± 0.0055 | 0.25 ± 0.071 | 0.569 ± 0.09 | 0.374 ± 0.033 | 0.363 ± 0.013
11 | CN1[C@@H]2CC[C@H]1C[C@@H](OC(c1ccccc1)c1ccccc1)C2 [Benztropine mesylate] | 0.1702 ± 0.0017 | 0.219 ± 0.0061 | 0.289 ± 0.037 | 0.165 ± 0.0036 | 0.133 ± 0.0073 | 0.166 ± 0.0023 | 0.137 ± 0.018 | 0.253 ± 0.076 | 0.166 ± 0.0063 | 0.201 ± 0.011 | 0.487 ± 0.029 | 0.4104 ± 0.0035 | 0.288 ± 0.0043
12 | Nc1ccc(S(=O)(=O)Nc2ncccn2)cc1 [Sulfadiazine] | 0.257 ± 0.0066 | 0.288 ± 0.017 | 0.241 ± 0.0079 | 0.199 ± 0.036 | 0.1549 ± 0.0004 | 0.146 ± 0.0024 | 0.374 ± 0.043 | 0.414 ± 0.0071 | 0.184 ± 0.015 | 0.187 ± 0.023 | 0.464 ± 0.054 | 0.411 ± 0.011 | 0.312 ± 0.066
13 | CCOC(=O)C1=C(COCCN)NC(C)=C(C(=O)OC)C1c1ccccc1Cl (stereo not drawn) [Amlodipine] | 0.231 ± 0.0038 | 0.2004 ± 0.0019 | 0.23 ± 0.022 | 0.179 ± 0.0029 | 0.0929 ± 0.0035 | 0.104 ± 0.0021 | 0.132 ± 0.0075 | 0.136 ± 0.0072 | 0.155 ± 0.077 | 0.205 ± 0.017 | 0.566 ± 0.028 | 0.398 ± 0.0055 | 0.282 ± 0.011
14 | COC(=O)[C@@H]1[C@H]2C[C@H]3c4[nH]c5ccccc5c4CCN3C[C@@H]2CC[C@@H]1O [Yohimbine hydrochloride] | 0.217 ± 0.0081 | 0.28 ± 0.007 | 0.265 ± 0.0075 | 0.176 ± 0.011 | 0.142 ± 0.0078 | 0.142 ± 0.0022 | 0.163 ± 0.031 | 0.318 ± 0.074 | 0.166 ± 0.01 | 0.19 ± 0.012 | 0.525 ± 0.13 | 0.409 ± 0.011 | 0.343 ± 0.031
15 | NC(=O)OCC(COC(N)=O)c1ccccc1 [Felbamate] | 0.24 ± 0.0061 | 0.288 ± 0.0029 | 0.26 ± 0.0095 | 0.201 ± 0.023 | 0.204 ± 0.0095 | 0.137 ± 0.0061 | 0.423 ± 0.044 | 0.316 ± 0.031 | 0.224 ± 0.0049 | 0.212 ± 0.0076 | 0.608 ± 0.097 | 0.405 ± 0.011 | 0.369 ± 0.025
16 | NC[C@H]1O[C@H](O[C@H]2[C@H](O[C@@H]3O[C@H](CO)[C@@H](O)[C@H]3O)[C@@H](O)[C@H](N)C[C@@H]2N)[C@H](N)[C@@H](O)[C@@H]1O [Ribostamycin sulfate salt] | 0.238 ± 0.011 | 0.286 ± 0.0099 | 0.269 ± 0.0065 | 0.182 ± 0.025 | 0.201 ± 0.015 | 0.138 ± 0.0082 | 0.37 ± 0.013 | 0.458 ± 0.012 | 0.218 ± 0.023 | 0.226 ± 0.016 | 0.549 ± 0.058 | 0.42 ± 0.011 | 0.366 ± 0.012

From the supplement of paper PMC9262897, “Low-cost anti-mycobacterial drug discovery using engineered E. coli” (Nature Communications, 2022)
